The values below come from PubChem BioAssay.

Unmarked numbers belong to inactive results. For part of these data: Measured potencies and affinities stand elsewhere. The source made the active and inactive calls. Unless noted, no rule for the calls is given here.

Assay [1] is described as follows: antimalarial activity against Dd2 strain (AID 2302;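 active = growth inhibition above 50% at the single 2 µM test dose, taken to imply half-maximal potency below 2 µM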;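 also: 0% = DMSO untreated growth and 100% = chloroquine plus artemisinin killed control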). Particulars: P. falciparum Dd2 in RBCs, LDH growth readout, 72 h; at 2 µM; stronger effect = higher value.
Assay [2] is described as follows: human hepatoma cell viability loss – ATP luminescence, cytotoxicity control for P. falciparum antimalarial project, primary screen (AID 2303;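 active = inhibition above 50%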;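 also: 0% = DMSO wells and 100% = digitonin-killed cells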). The conditions noted are these: HepG2 viability, 24-48 h, at 10 µM, stronger effect = higher value.
For assay [3], the target named is L-lactate dehydrogenase (Plasmodium falciparum (isolate CDC / Honduras)) (UniProt Q27743). As to the kind of experiment: PfLDH activity inhibition – cell lysate, 3D7 strain, counter-screen for P. falciparum growth inhibition project (AID 2304).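 Also: 0% = vehicle and 100% = reference inhibitor.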 Particulars: P. falciparum 3D7 crude extract, LDH APAD/NBT absorbance; at 2 µM; stronger effect = higher value.
Sequence of L-lactate dehydrogenase (Plasmodium falciparum (isolate CDC / Honduras)) (Q27743 whole entry, looked up): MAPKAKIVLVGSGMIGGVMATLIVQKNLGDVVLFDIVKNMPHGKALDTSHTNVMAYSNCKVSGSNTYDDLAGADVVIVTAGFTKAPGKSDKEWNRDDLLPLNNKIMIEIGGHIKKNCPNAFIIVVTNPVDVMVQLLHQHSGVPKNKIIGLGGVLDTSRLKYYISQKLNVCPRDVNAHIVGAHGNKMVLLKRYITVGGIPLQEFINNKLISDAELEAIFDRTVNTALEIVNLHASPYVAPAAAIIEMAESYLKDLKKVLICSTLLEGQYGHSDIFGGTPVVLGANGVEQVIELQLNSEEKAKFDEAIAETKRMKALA
Assay [4] is described as follows: inhibition of 3D7 malaria parasite growth – strain 3D7 (AID 2306).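 Also: 0% = DMSO wells and 100% = chloroquine plus artemisinin control wells.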 Particulars: P. falciparum 3D7 erythrocytic growth, LDH absorbance, 72 h; at 2 µM; stronger effect = higher value.
Assay [5] concerns the target Calcium-dependent protein kinase 1 (Plasmodium falciparum (isolate 3D7)) (UniProt P62344). As to the kind of experiment: PfCDPK1 kinase inhibitors, biochemical, TCAMS library (AID 1159585; cut-off not given, nearly all actives have IC50 up to about 0.98 µM;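 also: inhibitors leave more ATP so luminescence rises with inhibition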). The conditions noted are these: recombinant PfCDPK1, Kinase-Glo ATP depletion luminescence. On the technique in general: Kinase-Glo measures the ATP left after a reaction by luminescence.

Assay [6] concerns the target Plasmodium falciparum protein kinase 6 (PK6, PF3D7_1337100) (UniProt Q8IDW1). As to the kind of experiment: PfPK6 kinase inhibitors, biochemical, TCAMS library (AID 1159586). Particulars: recombinant PfPK6, Kinase-Glo ATP depletion luminescence.
For assay [7], the target named is Protein kinase 7 (PK7), Plasmodium falciparum 3D7 (PF3D7_0213400) (UniProt Q7YTF7). The experiment in a line: inhibition of Plasmodium PK7 catalytic activity – biochemical, TCAMS antimalarial set, Kinase-Glo luminescence (AID 1159587). Particulars: recombinant PfPK7, Kinase-Glo ATP depletion luminescence.
Sequence of Protein kinase 7 (PK7), Plasmodium falciparum 3D7 (PF3D7_0213400) (Q7YTF7 1-343): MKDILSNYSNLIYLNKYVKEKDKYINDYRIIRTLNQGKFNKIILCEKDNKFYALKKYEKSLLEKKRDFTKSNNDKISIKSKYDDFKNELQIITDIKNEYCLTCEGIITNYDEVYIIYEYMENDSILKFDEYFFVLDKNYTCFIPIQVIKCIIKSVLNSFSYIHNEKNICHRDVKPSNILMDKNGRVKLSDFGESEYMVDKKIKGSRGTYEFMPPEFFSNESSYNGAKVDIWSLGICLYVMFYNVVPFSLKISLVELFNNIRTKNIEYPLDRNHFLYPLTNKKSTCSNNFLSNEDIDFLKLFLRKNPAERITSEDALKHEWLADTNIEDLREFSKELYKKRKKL
For assay [8], the target named is Calcium-dependent protein kinase 4 (Plasmodium falciparum (isolate 3D7)) (UniProt Q8IBS5). As to the kind of experiment: PfCDPK4 kinase inhibitors, biochemical, TCAMS library (AID 1159588; cut-off not given, nearly all actives have IC50 up to about 0.91 µM). The conditions noted are these: recombinant PfCDPK4, Kinase-Glo ATP depletion luminescence.
Sequence of Calcium-dependent protein kinase 4 (Plasmodium falciparum (isolate 3D7)) (Q8IBS5 whole entry, looked up): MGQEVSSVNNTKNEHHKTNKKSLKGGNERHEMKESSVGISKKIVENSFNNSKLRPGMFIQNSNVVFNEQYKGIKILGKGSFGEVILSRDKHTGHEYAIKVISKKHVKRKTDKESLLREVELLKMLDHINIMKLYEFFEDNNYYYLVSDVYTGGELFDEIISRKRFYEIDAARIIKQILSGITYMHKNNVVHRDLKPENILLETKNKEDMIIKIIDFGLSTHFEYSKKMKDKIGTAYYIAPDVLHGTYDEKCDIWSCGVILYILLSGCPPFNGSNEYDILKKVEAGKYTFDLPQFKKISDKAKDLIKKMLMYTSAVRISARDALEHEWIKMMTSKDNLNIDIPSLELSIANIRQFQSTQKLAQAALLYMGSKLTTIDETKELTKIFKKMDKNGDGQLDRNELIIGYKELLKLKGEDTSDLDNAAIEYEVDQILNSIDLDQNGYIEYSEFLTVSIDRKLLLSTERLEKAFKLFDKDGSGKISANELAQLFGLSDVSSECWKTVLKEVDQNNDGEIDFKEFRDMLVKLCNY

Sequence of Calcium-dependent protein kinase 1 (Plasmodium falciparum (isolate 3D7)) (P62344 whole entry, looked up): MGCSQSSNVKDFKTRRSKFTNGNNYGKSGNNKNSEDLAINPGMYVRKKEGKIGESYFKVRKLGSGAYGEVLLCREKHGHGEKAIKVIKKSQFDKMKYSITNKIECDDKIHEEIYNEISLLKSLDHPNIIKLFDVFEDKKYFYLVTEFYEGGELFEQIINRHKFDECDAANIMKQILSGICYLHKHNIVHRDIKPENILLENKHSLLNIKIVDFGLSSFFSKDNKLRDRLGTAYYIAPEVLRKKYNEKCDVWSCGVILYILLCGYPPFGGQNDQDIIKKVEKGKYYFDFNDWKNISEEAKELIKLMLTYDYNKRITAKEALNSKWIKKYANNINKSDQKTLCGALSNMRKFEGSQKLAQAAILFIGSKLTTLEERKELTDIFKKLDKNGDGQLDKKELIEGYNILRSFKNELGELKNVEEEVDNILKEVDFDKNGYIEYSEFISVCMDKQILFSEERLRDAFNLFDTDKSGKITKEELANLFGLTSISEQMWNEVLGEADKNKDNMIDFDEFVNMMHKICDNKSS
Sequence of Plasmodium falciparum protein kinase 6 (PK6, PF3D7_1337100) (Q8IDW1 1-305): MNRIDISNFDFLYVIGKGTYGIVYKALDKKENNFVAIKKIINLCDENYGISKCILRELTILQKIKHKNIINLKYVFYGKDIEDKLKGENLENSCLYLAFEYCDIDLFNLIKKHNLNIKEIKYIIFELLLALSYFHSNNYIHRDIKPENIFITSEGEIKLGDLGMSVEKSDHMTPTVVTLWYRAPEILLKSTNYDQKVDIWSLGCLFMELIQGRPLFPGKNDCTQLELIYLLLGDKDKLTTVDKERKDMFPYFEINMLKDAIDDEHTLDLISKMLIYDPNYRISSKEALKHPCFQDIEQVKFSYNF

What is called inhibition is the relative decrease from the control value, in per cent. On to `CCN1CCc2c1cc(C(=O)N[C@@H](Cc1ccccc1)[C@H](O)CNC(C)(C)c1cccc(C(F)(F)F)c1)cc2N1CCCCS1(=O)=O`, for which the growth inhibition in assay [1] is 99% (active); in assay [4], 100% (active). The inhibition is 6% in assay [2] and -1% in assay [3]. For the same molecule, the outcome in assay [5], in assay [6], in assay [7] and in assay [8] was inactive.
Turning to `Clc1cc(Nc2ncnc3cc(C#C[C@H]4CCCN4)sc23)cc2[nH]c(Cc3ccccc3)nc12`, the growth inhibition in assay [1] is 57% (active); in assay [4], 91% (active). Also, the inhibition was 29% in assay [2] and 1% in assay [3]. In addition, the outcome in assay [5], in assay [6], in assay [7] and in assay [8] was inactive.
Consider `COc1ccc2nccc(NC(=O)N3CCC(NCCOc4cc(F)cc(F)c4)CC3)c2n1`, for which the growth inhibition was 38% in assay [1] and 86% (active) in assay [4]. For the same molecule, the inhibition was 14% in assay [2] and -2% in assay [3]. For the same molecule, the outcome in assay [5], in assay [6], in assay [7] and in assay [8] was inactive.
In the case of `O=C(c1ccccc1)N1CCC(CN2CCOC(c3ccccc3)(c3ccccc3)C2)CC1`, the growth inhibition in assay [1] was 95% (active); in assay [4], 94% (active). The inhibition in assay [2] is 14%; in assay [3] it was 1%. Besides, the outcome in assay [5], in assay [6], in assay [7] and in assay [8] was inactive.
Regarding `OC(CNCc1cccc(Oc2ccc(Cl)cc2)c1)c1cccc(C(F)(F)F)c1` (stereo not drawn), the growth inhibition in assay [1] is 78% (active); in assay [4], 94% (active). The inhibition in assay [2] was -1%; in assay [3], 3%. The outcome in assay [5], in assay [6], in assay [7] and in assay [8] was inactive.
Turning to `O=C(CCCCCNC(=O)c1ccc(O)c(-c2ccc(Cl)c(Cl)c2)c1)NCc1cccc2ccccc12`, the growth inhibition in assay [1] was 15%; in assay [4] it was 99% (active). Further, the inhibition in assay [2] was 2%; in assay [3], -2%. For the same molecule, the result in assay [5], in assay [6], in assay [7] and in assay [8] was inactive.
In the case of `Cc1cccc(C(=O)Nc2ccnc(N(C)CCCN(C)Cc3cccc(C#N)c3)c2)c1`, the growth inhibition in assay [1] was 12%; in assay [4], 92% (active). In addition, the inhibition in assay [2] is 1%; in assay [3] it was -2%. The result in assay [5], in assay [6], in assay [7] and in assay [8] was inactive.
For the molecule `Cn1c(Nc2nnc(C3CC3)s2)nc2cc(Nc3ccnc(Nc4cccc(CS(C)(=O)=O)c4)n3)ccc21`, the growth inhibition in assay [1] is 83% (active); in assay [4] it was 97% (active). For the same molecule, the inhibition in assay [2] is -6%; in assay [3] it was -1%. For the same molecule, the outcome in assay [5], in assay [6], in assay [7] and in assay [8] was inactive.
`COc1ccc2nccc([C@@H](O)CN3CCC(NCc4cnc5snnc5c4)C(F)C3)c2c1` (stereo partly drawn): the values for the growth inhibition in assay [1] and in assay [4] were 88% (active) and 83% (active), respectively. Moreover, the inhibition was 13% in assay [2] and 2% in assay [3]. In addition, the outcome in assay [5], in assay [6], in assay [7] and in assay [8] was inactive.
For `Cc1sc(C)c(CNCCCNc2cc(=O)c3ccccc3[nH]2)c1Br`, the growth inhibition in assay [1] is 15%; in assay [4] it was 93% (active). The inhibition in assay [2] is -4%; in assay [3] it was -2%. Further, the outcome in assay [5], in assay [6], in assay [7] and in assay [8] was inactive.
In the case of `Cc1cc(-c2cccc(CNC3CCN(C)CC3)c2)ccc1S(=O)(=O)NCCc1ccccn1`, the growth inhibition is 72% (active) in assay [1] and 97% (active) in assay [4]. Further, the inhibition in assay [2] is 22%; in assay [3], 2%. Besides, the result in assay [5], in assay [6], in assay [7] and in assay [8] was inactive.
As to `COc1ccc(C(=O)N2CCC3(CC2)C(=O)N(CC(=O)NCC2CCCCC2)CN3c2ccccc2)c(OC)c1`, the growth inhibition in assay [1] was 99% (active); in assay [4] it was 100% (active). Further, the inhibition in assay [2] is 6%; in assay [3] it was 4%. For the same molecule, the result in assay [5], in assay [6], in assay [7] and in assay [8] was inactive.
`CCOc1ccc(C(=O)Nc2cc(Br)c3c(c2)CNCC3)cc1C(F)(F)F`: the growth inhibition in assay [1] was 22%; in assay [4], 98% (active). Moreover, the inhibition in assay [2] was 15%; in assay [3], 6%. Moreover, the outcome in assay [5], in assay [6], in assay [7] and in assay [8] was inactive.
As to `O=C(/C=C/c1ccc(-c2nc3cc(F)c(F)cc3[nH]2)cc1)NCc1ccc(Cl)c(Cl)c1`, the growth inhibition in assay [1] was 24%; in assay [4], 100% (active). Besides, the inhibition in assay [2] was 14%; in assay [3], 4%. Moreover, the result in assay [5], in assay [6], in assay [7] and in assay [8] was inactive.
As for `CN(C)C(=O)CN1CCN(c2ncnc(N3CCc4c([nH]c5ccccc45)[C@@H]3c3ccc4c(c3)CCO4)n2)CC1`, the growth inhibition in assay [1] was 98% (active); in assay [4], 99% (active). In addition, the values for the inhibition in assay [2] and in assay [3] were 12% and -1%, respectively. Moreover, the result in assay [5], in assay [6], in assay [7] and in assay [8] was inactive.
With `CN1CCC(NCc2ccc(-c3ccc(S(=O)(=O)NCc4ccccc4)c(F)c3)cc2)CC1`, the growth inhibition in assay [1] is 89% (active); in assay [4], 99% (active). The figures for the inhibition in assay [2] and in assay [3] were 53% (active) and -3%, respectively. Moreover, the outcome in assay [5], in assay [6], in assay [7] and in assay [8] was inactive.
On to `CCC[C@@H]([C@@H](CC1CCCCC1)C(=O)N[C@H](C(=O)Nc1nccs1)C(C)(C)SCCOCCOCC)N(O)C=O`, for which the values for the growth inhibition in assay [1] and in assay [4] were 97% (active) and 100% (active), respectively. Moreover, the inhibition in assay [2] is 40%; in assay [3], -5%. For the same molecule, the outcome in assay [5], in assay [6], in assay [7] and in assay [8] was inactive.
Turning to `c1ccc(C23N=C(Nc4nc5ccccc5[nH]4)NC2(c2ccccc2)NC(Nc2nc4ccccc4[nH]2)=N3)cc1` (stereo not drawn), the growth inhibition is 89% (active) in assay [1] and 97% (active) in assay [4]. Moreover, the inhibition was 2% in assay [2] and 3% in assay [3]. Besides, the outcome in assay [5], in assay [6], in assay [7] and in assay [8] was inactive.
With `CC(C)c1ccc(C(NC(=O)C2CCCCC2)c2ccc3cccnc3c2O)cc1` (stereo not drawn), the figures for the growth inhibition in assay [1] and in assay [4] were 70% (active) and 89% (active), respectively. Further, the inhibition was 46% in assay [2] and -8% in assay [3]. In addition, the outcome in assay [5], in assay [6], in assay [7] and in assay [8] was inactive.
On to `N#Cc1ccc2c(c1)CCN(CCC1CCC(NC(=O)Nc3ccncc3)CC1)C2` (stereo not drawn), for which the growth inhibition is 3% in assay [1] and 85% (active) in assay [4]. The figures for the inhibition in assay [2] and in assay [3] were 6% and -4%, respectively. The outcome in assay [5], in assay [6], in assay [7] and in assay [8] was inactive.
As to `CS(=O)(=O)CCNCc1nc(-c2ccc3c(Nc4ccc(F)c(O)c4)ccnc3c2)cs1`, the growth inhibition was 84% (active) in assay [1] and 95% (active) in assay [4]. The inhibition in assay [2] was -10%; in assay [3], 3%. Also, the result in assay [5], in assay [6], in assay [7] and in assay [8] was inactive.
